This is an account of results in PubChem BioAssay AID1053197 (The Scripps Research Institute Molecular Screening Center, 2014).

Structures are written as SMILES. In all, about 370,000 compounds went through this assay and about 2,600 (0.7%) were called active.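 Rule for the calls: active = inhibition above a cutoff: mean of compounds within the control limits plus 3 SD of those (cut at about 17% in these data); inactive = the rest.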 This excerpt belongs to a sample that is enriched for actives.

For this test, the target named is Sialate O-acetylesterase (Homo sapiens) (UniProt Q9HAT2). Put plainly: human SIAE inhibitors, primary screen, biochemical, fluorescence polarization, FP-Rh probe, 1536-well HTS (AID 1053197).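 Note: 0% = plate median of compound wells and 100% = probe without SIAE protein.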 Conditions: SIAE FP-Rh probe binding, at 9.66 µM, active compounds read high.
Chain of Sialate O-acetylesterase (Homo sapiens) (Q9HAT2 whole entry, looked up): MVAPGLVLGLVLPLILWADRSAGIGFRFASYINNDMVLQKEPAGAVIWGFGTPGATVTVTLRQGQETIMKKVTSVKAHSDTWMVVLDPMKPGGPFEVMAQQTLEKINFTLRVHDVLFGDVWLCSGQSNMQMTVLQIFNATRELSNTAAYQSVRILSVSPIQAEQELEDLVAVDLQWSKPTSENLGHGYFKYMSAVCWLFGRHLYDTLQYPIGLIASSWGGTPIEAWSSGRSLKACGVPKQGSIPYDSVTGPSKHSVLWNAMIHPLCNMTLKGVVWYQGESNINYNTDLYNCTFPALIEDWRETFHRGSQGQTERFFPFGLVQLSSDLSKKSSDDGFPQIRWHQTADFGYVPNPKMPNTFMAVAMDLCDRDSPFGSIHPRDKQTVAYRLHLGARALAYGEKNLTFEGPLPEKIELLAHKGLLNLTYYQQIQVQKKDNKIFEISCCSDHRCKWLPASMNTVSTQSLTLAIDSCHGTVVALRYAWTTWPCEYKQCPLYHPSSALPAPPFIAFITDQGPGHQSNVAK
As usually defined, the inhibition is the drop in the measured response relative to a control, in per cent. Regarding `CN(C)c1ccc(NC(=O)NC2CCCCN(Cc3ccc(Cl)cc3)C2=O)cc1` (stereo not drawn), the inhibition is 11.1% (inactive). For `CC(C)(C)NC(=O)C(c1cccnc1)N(C(=O)c1cnco1)c1ccc(C(C)(C)C)cc1` (stereo not drawn), the inhibition is 2.03% (inactive). The result for `CCn1c(=O)n2n(c1=O)[C@@]1(C=C3CCCC[C@H]32)N=C(NC(=O)c2ccccc2)N(Cc2ccccc2)[C@H]1Cc1ccccc1` reads 7.65% (inactive); that for `COC(=O)[C@]12C[C@H](CC(=O)NCCc3ccccc3OC)C(=O)N(Cc3ccco3)C1=C[C@H](C(C)C)O[C@@H]2C1CC1`, 0.34% (inactive); that for `Cc1ccc(S(=O)(=O)N2CCOCC2)cc1C(=O)Nc1ccccc1N1CCCC1`, 12.1% (inactive).

In the case of `Cc1nc2ccc(C(=O)N3CCN(C(=O)C(C)(C)C)CC3)cc2n1C1CCCC1`, the inhibition was 1.16% (inactive).

As for `CCOC(=O)C1CCN(C(=O)C(C)(C)NC(=O)Nc2ccccc2Cl)CC1`, the inhibition is -1.25% (inactive). In the case of `O=C(NCc1ccco1)/C(=C\c1cccc([N+](=O)[O-])c1)NC(=O)c1ccco1` it was -0.85% (inactive); in that of `Cc1ccc(-n2c(SCC(=O)Nc3cccc4ccccc34)nnc2-c2ccco2)cc1`, -4.95% (inactive); in that of `CCn1c2ccccc2c2cc(NC(=O)CSc3nnc(-c4ccccc4)n3-c3ccc(C)cc3)ccc21`, 4.72% (inactive). In the case of `Fc1ccc2nc(COCc3nc4ccc(F)cc4[nH]3)[nH]c2c1` it was -7.18% (inactive); in that of `COc1ccc(-c2csc(Nc3ccc(O)cc3)n2)cc1`, 26.2% (active). In the case of `O=S1(=O)c2ccc(Br)cc2OC[C@@H](Cc2ccccc2)N1Cc1cn(Cc2ccco2)nn1` it was -0.13% (inactive); in that of `CCOC(=O)c1ccc(NNC(C)=O)c([N+](=O)[O-])c1`, 3.08% (inactive). Regarding `O=C(NC1CCCCN(Cc2ccc(Cl)cc2)C1=O)c1ccc(Br)cc1` (stereo not drawn), the inhibition was -3.06% (inactive).

For `COc1ccc(C(=O)OCCN2CCN(C3CN(Cc4cn(Cc5ccccc5F)nn4)S(=O)(=O)C3)CC2)cc1OC` (stereo not drawn), the inhibition is 3.42% (inactive).

With `COC(=O)/C(=C1\Oc2ccc(C(C)(C)C)cc2S1)C(F)(F)F`, the inhibition was 0.75% (inactive). In the case of `CC(C)CNC(=O)OCc1cn(Cc2ccc(F)cc2)nn1` it was -8.33% (inactive); in that of `CCCC[C@H]1C2CC(OC(=O)NCc3ccccc3)C(C2)[C@H]2CCCCN21` (stereo partly drawn), -0.4% (inactive).

Regarding `O=C1C(=O)N(Cc2ccc(-c3ccsc3)cc2)c2ccc(OC(F)(F)F)cc21`, the inhibition was 4.4% (inactive). In the case of `O=C(CSc1nc2ccccc2s1)N=Nc1c(O)[nH]c2ccccc12` it was -11.1% (inactive); in that of `CC(C)CCNC(=O)C1CCCN(S(=O)(=O)c2ccc(F)cc2)C1` (stereo not drawn), 23.3% (active). For the compound `Cc1cc(C(=O)NNC(=O)c2cccc(S(=O)(=O)N3CCOCC3)c2)c2ccccc2n1`, the inhibition was 0.67% (inactive). As for `COC(=O)c1cccc(Cn2ccc3ccc(-c4ccc5ccn(C(=O)c6ccccc6C)c5c4)cc32)c1`, the inhibition was 12.8% (inactive). As to `CC(C)/C=N/NC(=O)c1cc(Br)ccc1O`, the inhibition was 19.5% (active).

For the compound `COC(=O)[C@H](C(C)C)N(CCCc1cn(Cc2ccccc2)nn1)S(=O)(=O)c1ccc(F)cc1Br`, the inhibition is -3.32% (inactive). Take `C=CCOC/C=C/C#CCN(CC=C)Cc1ccc(OC)cc1OC`: the inhibition was -0.76% (inactive).

`CC(=O)Nc1ccc(OC[C@@H](O)CN2CCC(C(O)(c3ccccc3)c3ccccc3)CC2)cc1`: the inhibition is -6.43% (inactive).

As for `Cc1cc(C)nc(NC(=S)N2CCN(c3ccc(C(F)(F)F)cn3)CC2)c1`, the inhibition is -2.17% (inactive). The result for `Oc1ccc(N=Cc2sc3ccccc3c2Cl)cc1` reads 22.5% (active).

For `Cc1[nH]c2ccccc2c1C(=O)CSCC(=O)O`, the inhibition was 30.1% (active). In the case of `O=C(Cn1cncn1)N/N=C/c1c2ccccc2cc2ccccc12` it was -1.87% (inactive); in that of `CCOC(=O)[C@]12CCCC=C1N(CCCOC)C(=O)[C@@H]2CC(=O)N1CCOCC1`, -6.36% (inactive); in that of `O=C(Nc1ccc(Cl)cc1)c1csc([C@@H]2O[C@H](CO)[C@H](O)[C@H](O)[C@H]2O)n1`, -0.06% (inactive). The result for `CCCC[C@H](C(=O)N(CC)c1ccccc1)[C@@H](O)c1ccc2ccccc2c1` reads -0.99% (inactive). The result for `NC(=O)C1CCN(C(=O)COc2cccc3cccnc23)CC1` reads 4% (inactive); that for `CC1(C)C/C(=C(/C#N)C(N)=O)CCO1`, 17.1% (active). As to `CC(C)(C)OC(=O)NCCc1ccccc1/C=C/S(=O)(=O)NCc1ccc(F)cc1`, the inhibition is 3.43% (inactive). For the compound `N#Cc1ccc(OC[C@@H](O)CN2CCC(C(O)(c3ccccc3)c3ccccc3)CC2)c(F)c1`, the inhibition is -5.05% (inactive). With `Cc1ccc(-n2c(SCC(=O)Nc3ccc(S(=O)(=O)Nc4nccs4)cc3)nnc2-c2ccccn2)cc1`, the inhibition was -6.07% (inactive). Turning to `CN(C(=O)COc1nnc(-c2cccs2)c(-c2cccs2)n1)c1ccccc1`, the inhibition was -4.55% (inactive). In the case of `O=C(CSc1nnc(-c2ccccn2)n1-c1ccccc1)Nc1ccc2cn[nH]c2c1` it was 1.79% (inactive); in that of `O=C(CSc1nnc(-c2ccccc2)n1Cc1ccco1)Nc1ccccc1-c1ccccc1`, -6.96% (inactive); in that of `CCOC(=O)CNC(=O)CSc1ccc2nnc(-c3cccnc3)n2n1`, 0.77% (inactive). With `Oc1ccc(N=Cc2c(O)ccc3ccccc23)cc1`, the inhibition is 21% (active).

As to `COc1ccccc1N1CCN(c2ccc([N+](=O)[O-])nc2)CC1`, the inhibition is 3.93% (inactive). In the case of `CC(=O)CSc1nnc(CSc2ncccn2)n1C1CCCCC1` it was 23.7% (active); in that of `Oc1ccccc1C1=NN(c2ccccc2)C(c2ccccc2)C1` (stereo not drawn), 20.5% (active); in that of `NC(=O)Cc1ccc2sc(-c3ccccc3)nc2c1`, 5.29% (inactive).

`CCOC(=O)N1CCN(C(=O)C[C@@H]2C(=O)N(CCc3ccc(Cl)cc3)C3=CCCC[C@]32C(=O)OCC)CC1`: the inhibition is 2.23% (inactive). With `COc1ccc(C2OCC3(CO2)SC(=O)NC3=O)cc1OC` (stereo not drawn), the inhibition is 17.2% (active).

Take `C=CCN1C(=O)[C@@H](CC(=O)NCCCOCCCC)[C@]2(C(=O)OCC)CCCCC/C=C/12`: the inhibition is -0.48% (inactive). For `O=[N+]([O-])c1ccccc1NCc1ccc(Cl)cc1`, the inhibition was 0.44% (inactive).
